# Wee1 stabilizer – Wee1 degradation inhibitors, primary screen, cell-based, HeLa, Wee1K328M-luciferase, luminescence | Wee1-like protein kinase (Homo sapiens), P30291 | HeLa Luc-Wee1K328M stability; 100% = proteasome inhibitor MG132 effect | reporter increase, % at 5 µM | 220,000 compounds, 1.2% hits;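 active means activation above the mean of all tested compounds plus 3 SD, set per screening run, cut at about 8.8% in these data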;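 further: cells exposed to compound for 20 h before luminescence read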
# hcDAF-12 act – H. contortus DAF-12 nuclear receptor activators, primary screen, cell-based, luminescence, HEK293, lit1-tk-luc reporter. HEK293 hcDAF-12 lit1-tk-luc reporter; 0% DMSO, 100% Δ7-dafachronic acid. activation, % at 6.8 µM. 370,000 compounds, 1.4% hits;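 active means activation above the mean of all tested compounds plus 3 SD, cut at about 5.5% in these data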
# DAX1 inh-1 – DAX1 (NR0B1) inhibitors on StAR promoter, primary screen, cell-based, luminescence, SF-1 (NR5A1), full-length DAX-1; HEK293T StAR-luciferase reporter, SF-1/DAX-1 repression relief; inhibition, % at 6.8 µM; 370,000 compounds, 1.1% hits;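 active means inhibition above the mean over all tested compounds plus 3 SD, cut at about 3.6% in these data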;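 further: higher inhibition means more luminescence from relief of DAX-1 repression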
# hgDAF-12 ag – H. glycines DAF-12 receptor agonists, primary screen, cell-based, luminescence, HEK293, GAL4 fusion, UAS-luciferase. Nuclear hormone receptor DAF-12 (Heterodera glycines), GAL4 fusion. HEK293 GAL4-hgDAF12 UAS-luciferase reporter, agonist luminescence; normalized to butyrate control. activation, % at 6.8 µM. 370,000 compounds, 1.8% hits. AID 687014, 2013;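 active means activation above a cutoff set at the mean of all screened compounds plus 3 SD, cut at about 10% in these data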
# DAX1 inh-2 – DAX1 (NR0B1) inhibitors, primary screen, cell-based, HEK293, Gal4-DAX1, luciferase luminescence. Nuclear receptor subfamily 0 group B member 1 (Homo sapiens), P51843. HEK293 Gal4-DAX1 luciferase reporter. inhibition, % at 6.75 µM. 340,000 compounds, 0.99% hits;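 active means inhibition above the mean over all tested compounds plus 3 SD, cut at about 4.2% in these data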;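 further: inhibition shows as a rise in luminescence from relieved DAX1 repression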
# Target sequence (P51843 207-470 limits assumed): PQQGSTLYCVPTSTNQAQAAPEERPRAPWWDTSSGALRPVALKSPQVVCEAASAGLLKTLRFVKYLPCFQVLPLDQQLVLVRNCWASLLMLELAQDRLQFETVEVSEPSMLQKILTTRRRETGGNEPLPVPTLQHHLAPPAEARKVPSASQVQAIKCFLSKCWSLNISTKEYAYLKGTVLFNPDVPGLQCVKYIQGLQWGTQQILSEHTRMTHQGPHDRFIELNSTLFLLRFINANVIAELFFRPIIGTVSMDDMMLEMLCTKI
# ssDAF12 agonist – S. stercoralis DAF-12 nuclear receptor activators, primary screen, cell-based, luminescence, HEK293, GRIP1 co-expression, lit1-tk-luc. Nuclear hormone receptor DAF-12 (Strongyloides stercoralis). HEK293 ssDAF-12/GRIP1 lit1-tk-luc reporter; % of 3 µM dafachronic acid response. activation, % at 6.8 µM. 370,000 compounds, 1% hits. AID 652126, 2013;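 active means activation above the mean over all tested compounds plus 3 SD, cut at about 0.9% in these data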
# hgDAF12 ag – H. glycines DAF-12 receptor agonists, confirmation, cell-based, luminescence, HEK293, GAL4-LBD fusion; shares compounds with hgDAF-12 ag; HEK293 GAL4-hgDAF12 luciferase reporter, agonist mode; percent of butyrate response; activation, % at 6.8 µM; 3,300 compounds, 80% hits; AID 743050, 2013;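 active means mean activation over triplicate wells above the hit cutoff derived from the earlier primary screen, cut at about 11% in these data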
# LXRb DAF12 ctr – LXR agonists, Gal4 luciferase reporter, confirmation, counter-screen for hgDAF-12 agonist project, cell-based, luminescence, HEK293, H. glycines campaign; activation, % at 6.8 µM; 3,300 tested, under 10 active; 24 h; shares compounds with hgDAF-12 ag;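 active means mean activation of the triplicate above a set limit carried over from the primary screen, none filed active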
# Numbers stand for hits; 0 = inactive; - = no result shown. Compounds with a hit are over-represented: about 4.6% of the library has one in this group of screens.
SMILES,Wee1 stabilizer,hcDAF-12 act,DAX1 inh-1,hgDAF-12 ag,DAX1 inh-2,ssDAF12 agonist,hgDAF12 ag,LXRb DAF12 ctr
CCCn1c(=NC(=O)c2ccco2)c(C(=O)OCC)cc2c(=O)n3ccccc3nc21,0,0,0,13,0,0,0,0
O=c1c2ccccc2nnn1COc1cccc(Cl)c1,0,0,0,13,0,0,0,0
Oc1c(/C=N/Nc2cccc3cccnc23)ccc2ccccc12,0,0,0,0,0,0,-,-
O=C(c1ccccc1)c1ccc(N2CCOCC2)c(F)c1,0,0,0,16,0,0,14,0
CCCNC(=O)c1cc(C2CCCCN2C(=O)c2ccc(OC)cc2)on1 (centres undefined),-,0,0,0,-,0,-,-
Cc1ccsc1/C=c1\sc2ncnn2c1=O,0,0,0,14,0,0,0,0
O=C(Nc1ccccc1N1CCOCC1)c1ccc2ccccc2c1,-,0,0,0,0,0,-,-
NNc1ncnc2c1cnn2-c1ccccc1,0,0,0,0,0,0,-,-
OCCCN=c1cc(-c2ccccc2)oc2ccc(Cl)cc12,0,0,0,18,0,0,11,0
Nc1c(-c2ccc(Cl)cc2)cnc2c(-c3ccccc3)cnn12,-,0,0,14,7.8,0,12,0
COc1cccc(NC(=O)COC(=O)c2c(F)cccc2F)c1,0,0,0,0,0,0,-,-
O=C(Nc1ccc2c(c1)OCCO2)C1C(=O)Nc2ccccc2C(=O)N1C1CCCCC1 (centres undefined),-,0,0,0,-,0,-,-
CCCNC(=O)C1(C)CCN(Cc2ccc(-c3ccccc3)o2)C1 (centres undefined),-,0,0,0,-,0,-,-
O=C(O)CSc1ncccn1,0,0,0,0,0,0,-,-
O=C(Nc1ccccc1F)c1ccc(CSc2ncccn2)cc1,0,0,0,16,0,0,15,0
Cc1ccc(SCn2nnc3ccccc3c2=O)c(C)c1,0,0,0,14,0,0,12,0
CCOC(=O)N1CCN(C(c2ccnc3ccccc23)c2nnnn2-c2ccc3c(c2)OCCO3)CC1 (centres undefined),-,0,0,0,-,0,-,-
COC(=O)C(C(=O)OC)C1C=CCN(C(C)=O)C1 (centres undefined),-,0,0,0,0,0,-,-
O=C1/C(=C/c2ccccn2)COc2ccccc21,0,0,0,0,0,0,-,-
COc1cccc(-c2cnc3c(NC(C)=O)cc(-c4ccc(C(=O)N5CCOCC5)cc4)cn23)c1,-,0,0,0,-,0,-,-
COc1ccc(CCNS(=O)(=O)CCNC(=O)c2ccc(OC)cc2)cc1,-,0,0,0,0,0,-,-
CC(C)(C)c1cc(NC(=O)Nc2ccccc2)no1,-,0,0,22.8,0,0,18.9,0
Cc1cccc(N2CCN(C(=O)[C@H](C)N3C(=O)C4CC=CCC4C3=O)CC2)c1C (some centres undefined),-,0,0,0,0,0,-,-
O=C(O)c1ccc(/C=C/c2ccc3cccc(O)c3n2)cc1,0,0,0,15,0,0,11,0
Cc1ccc(C)c(NC(=O)c2nc(Cl)ccc2Cl)c1,0,0,0,14,0,0,0,0
SMILES,Wee1 stabilizer,hcDAF-12 act,DAX1 inh-1,hgDAF-12 ag,DAX1 inh-2,ssDAF12 agonist,hgDAF12 ag,LXRb DAF12 ctr
Oc1ccc(/C=N\Nc2cc(N3CCOCC3)nc(N3CCOCC3)n2)c(O)c1,0,0,0,0,0,0,-,-
Fc1cc(Cl)cc2ccc(-c3ccccc3)nc12,-,0,0,15,-,0,0,0
CCN(CC)S(=O)(=O)c1ccc(N2CC(C(=O)Nc3cccc(C(=O)NC4CC4)c3)CC2=O)cc1 (centres undefined),-,0,0,0,0,0,-,-
O=C(/C=C/c1c(Cl)cccc1Cl)NCCCn1ccnc1,-,0,0,0,-,0,-,-
Nc1cc(Cl)ccc1Oc1ccc2ccccc2c1,0,0,0,22,0,0,0,0
c1cnn2c(-c3ccc4c(c3)CCO4)cnc2c1,-,0,0,14,-,0,0,0
COc1cccc2cc(C(C)=O)oc12,0,0,0,0,0,0,-,-
COC(=O)[C@H](CC(C)C)N1Cc2nnn(Cc3ccccc3)c2-c2cc(F)ccc2S1(=O)=O,-,0,0,0,-,0,-,-
Cc1ccc(-c2nc3cccnc3s2)cc1NS(C)(=O)=O,0,6.4,0,14.2,0,0,0,0
COc1ccccc1C(=O)N/C(=N/c1nc(C)cc(C)n1)Nc1ccccc1,0,0,0,13.6,0,0,0,0
O=C(NCCc1ccccc1)c1ccc2nc(N3CCOCC3)sc2c1,-,0,0,14,0,0,0,0
CC(C)(C)OC(=O)C[C@H]1C/C=C\C[C@H](CC(=O)N[C@H](CO)Cc2ccccc2)C(=O)N[C@H](Cc2ccccc2)COC1=O,-,0,0,0,0,0,-,-
CSc1ccc(-c2cccc3nncn23)cc1,-,0,0,0,-,0,-,-
COc1ccc(C2SCC(C(=O)O)N2C(C)=O)cc1 (centres undefined),0,0,0,0,0,0,-,-
O=C(Nc1ccc(F)c(Cl)c1)c1nsc(Cl)c1Cl,0,0,0,13,0,0,16,0
Cc1ccc(OCC(=O)N2CCN(c3nnc(-c4ccccc4)c4ccccc34)CC2)cc1,0,0,0,0,0,0,-,-
COc1ccc2[nH]c(C)cc(=O)c2c1,0,0,0,0,0,0,-,-
O=C(N/N=C\C=C\c1ccco1)c1cc(-c2ccc3ccccc3c2)n[nH]1,0,0,0,16.1,0,0,0,0
